# Most compounds without a hit are left out; they make up all but 1.7% or so of the library.
# GLP1R ag = agonists of human GLP-1 receptor | P43220 | HEK293 GLP-1R CRE-luciferase, luminescence, 4-6 h; cells express a hypersensitive GLP-1R form | Potency, µM (series often up to 45.6 µM), without a hit: at the highest dose activation, actives largely listed as activators | hit rate 0.007% among 380,000 | AID 624172; also: % of control where 0% means no effect
# Target sequence (P43220 whole entry, looked up): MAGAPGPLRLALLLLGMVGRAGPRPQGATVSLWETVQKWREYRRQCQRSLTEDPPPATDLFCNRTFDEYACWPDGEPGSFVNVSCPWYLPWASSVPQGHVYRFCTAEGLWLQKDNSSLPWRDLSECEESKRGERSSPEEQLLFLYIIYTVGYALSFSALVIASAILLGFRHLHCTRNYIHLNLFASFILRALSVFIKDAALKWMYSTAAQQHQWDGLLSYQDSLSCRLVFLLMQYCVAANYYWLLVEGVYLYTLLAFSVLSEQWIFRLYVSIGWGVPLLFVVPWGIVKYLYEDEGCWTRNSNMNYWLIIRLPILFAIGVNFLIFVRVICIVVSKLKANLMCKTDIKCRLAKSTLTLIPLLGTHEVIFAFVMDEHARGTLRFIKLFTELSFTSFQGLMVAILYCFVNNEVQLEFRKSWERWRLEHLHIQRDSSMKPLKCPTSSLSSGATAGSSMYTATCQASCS
# HEK293 tox = cytotoxic in the GLP-1 receptor inverse agonist counter-screen; hit rate 0.13% among 410,000; Potency, µM (titrated, usually from 38.3 µM), inactives show at the highest dose activity change, negative = inhibition, hits mostly inhibitors; HEK293 cAMP-luciferase reporter cells, luminescence, 24 h;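 also: loss of luciferase light is scored as toxicity; % is scaled to controls: 0 for no effect and ±100 for the full control effect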
#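 Luminescence readout: signal drop marks cytotoxicity. Plated cells grew 12 h at 37 °C, 5% CO2, received 23 nL compound for 24 h, then got luciferase reagent, read after 12 min at RT.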
# GLP-1R inv ag = acts as inverse agonist at human GLP-1 receptor | HEK293 GLP-1R CRE-luciferase, luminescence, 24 h; GLP-1R form is constitutively active | P43220 | Potency, µM (doses to about 38.3 µM), without a hit: at the highest dose activity change, negative = inhibition, actives largely listed as inhibitors | hit rate 1.6% among 410,000 | AID 624417; also: % is scaled to controls: 0 for no effect and ±100 for the full control effect; nearly all actives have a fitted effect of over 55% in size
#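 HEK293 cells stably co-expressing constitutively active GLP-1R and a cAMP-responsive luciferase reporter were seeded in DMEM with 10% Nu serum, given compounds after 12 h, and incubated 24 h at 37 deg C. Luminescence was then read.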
# * hit, by the source's call; ? = inconclusive; / = no result shown; [ ] = another dose, or the depositor's remark. Calls follow the shape of the dose curve; as a rule, active = well fitted curve in the direction sought with a large enough effect; inconclusive = small, poorly fitted or top-dose-only effect, or another doubt; inactive = no such curve, though single readings can be large; an effect the other way counts as inactive or inconclusive. Potency is read from the fitted curve at half-maximal effect.
SMILES,GLP1R ag,HEK293 tox,GLP-1R inv ag
ClC1=C(Cl)C2(Cl)C3C4CC(C5OC45)C3C1(Cl)C2(Cl)Cl (stereo not given),21%,/,/
CC(C)NC(=O)NC(=O)CSc1nnc(COc2ccccc2F)n1C(C)C1CC2CCC1C2 (stereo not given),-17%,?,?
Oc1ccc(N=Nc2nc(-c3ccccc3)c(-c3ccccc3)[nH]2)cc1,-1%,10µM*,5.6µM*
CC(C)CCOP(=O)(c1ccc(N(C)C)cc1)C(O)c1c(Cl)cccc1Cl (stereo not given),1%,6%,?
CNC(=S)N=Nc1c(O)[nH]c2ccc(C(C)C)cc12,-10%,?,?
COc1ccc2[nH]cc(CCN=C(NC(=O)c3ccccc3OC)Nc3nc(C)cc(C)n3)c2c1,-4%,-29%,?
O=c1[nH]c(=S)n(CCC2=CCCCC2)c(O)c1C=NC1CCN(Cc2ccccc2)CC1,-14%,-1%,54%
COc1ccc(CCNC(=O)c2ccc3c(c2)N=C(C)c2cc(C)ccc2S3)cc1OC,1%,-17%,?
C=C1N2CCC(CC2)C1(O)c1ccc(C)c(C)c1 (stereo not given),-11%,16%,-21%
O=C(CNC(=O)OCc1ccccc1)NCC(=O)Nc1ccc(Br)cc1C(=O)c1ccccc1,4%,-2%,1%
CO[C@@H](COC(N)=O)C1=C(N2CC2)C(=O)C(C)=C(N2CC2)C1=O,-1%,/,/
CC12CCC(=O)CC1CCC1C2CCC2(C)C1CCC2(C)O (stereo not given),-7%,/,/
Cc1ccc(Cl)cc1N1CCN(C(=O)C2CCCN(S(=O)(=O)c3ccc(Br)s3)C2)CC1 (stereo not given),/,3%,?
C[C@@H]1CN([C@H](C)CO)C(=O)c2c(c3ccccc3n2C)-c2ccccc2CO[C@H]1CN(C)Cc1ccc(C(F)(F)F)cc1,-3%,?,5µM*
O=C(NC(=O)c1c(F)cccc1F)Nc1ccc(Cl)c(Oc2ncc(C(F)(F)F)cc2Cl)c1,-4%,/,/
CCc1ccc(NC(=O)c2ccc(F)c(S(=O)(=O)N3CCc4ccccc4C3)c2)cc1,/,-8%,8.9µM*
CC[C@H](OC(C)=O)C(C[C@H](C)NC)(c1ccccc1)c1ccccc1,9%[96 µM],/,/
CC(C)(C#CC(=O)O)OOC(c1ccccc1)(c1ccccc1)c1ccccc1,-6%,-20%,11µM*
COc1ccc(CC(C)NCC(O)c2ccc(O)c(NC=O)c2)cc1 (stereo not given),?,-6%,60%
Cc1ccccc1NC(=S)NC(NC(=O)CF)C(Cl)(Cl)Cl (stereo not given),5%,3%,-19%
Nc1cc(Cl)c2nonc2c1[N+](=O)[O-],-31%,8.9µM*,?
O=C1NC(=O)C(=Cc2ccccc2OCCOc2ccc([N+](=O)[O-])cc2)C(=O)N1,6%,?,10µM*
Cc1ccc(C(=O)/C=C/c2cc(Br)cc(Br)c2O)o1,-12%,?,?
COC(=O)c1cc(=O)n(-c2ccc(F)cc2)c(=Nc2ccc(F)cc2)s1,-6%,?,4.5µM*
CCC(=NC(C)c1ccccc1)c1c(O)n(C)c(=O)n(C)c1=O (stereo not given),?,-1%,59%
SMILES,GLP1R ag,HEK293 tox,GLP-1R inv ag
COc1ccc(CNCCC(c2ccc(F)cc2)c2ccc(OC(C)C)cc2)cc1OC (stereo not given),9%,?,4µM*
COc1ccc(-n2c(/C=C/c3ccc(O)cc3)nc3ccccc3c2=O)cc1,9%,-29%,10µM*
Cc1ccc(N2C(=O)NC(=O)/C(=C\c3cc(C)n(-c4sc5c(c4C#N)CCCC5)c3C)C2=O)cc1,7%,-23%,3.5µM*
CCC(=O)O[C@@](Cc1ccccc1)(c1ccccc1)[C@H](C)CN(C)C,-7%[96 µM],/,/
COc1ccc(NC(=O)c2c(C)nn(Cc3ccccc3Cl)c2Cl)cc1Cl,6%,8%,11%
COc1cc(CNCCO)cc(Cl)c1OCc1ccc(Cl)cc1Cl,6%,?,?
O=P1(c2ccccc2)Nc2ccccc2N1c1ccccc1 (stereo not given),5%,-1%,4.5µM*
O=C(c1cc(F)ccc1F)C1CCCN(Cc2cccc(Cl)c2)C1 (stereo not given),11%,6%,10µM*
COc1ccccc1C(=O)Nc1ccc2nc(SCC(=O)N3CCCc4ccccc43)sc2c1,/,-13%,?
CN1CCN(c2ccc([N+](=O)[O-])c(NCc3ccco3)c2)CC1,1%,-28%,?

# Bioassay records as filed in PubChem.
